Only a sample is shown.
aSyn 5UTR act: Activators working through SNCA 5'UTR binding (MLPCN); alpha-synuclein 5'UTR reporter, activators screen; activity score, % (tested at 7.5 µM), hits read low; 300,000 tested, 7.1% active; AID 1814; in the data active = activity score below about -60%
A number is an active result.

Screening Clc1ccc(-n2ncc3c(NCc4cccnc4)ncnc32)cc1Cl returned aSyn 5UTR act -86.7.
COc1ccccc1C(=O)NC(=S)N1CCCc2ccccc21 was read as aSyn 5UTR act -167.
For O=C(Nc1nccs1)c1ccc2c(c1)OCO2 the results were aSyn 5UTR act -145.8.
For COc1ccc(C([O-])=Nc2ccc[n+](-c3nc4ccccc4nc3NS(=O)(=O)c3ccccc3)c2)cc1 the results were aSyn 5UTR act inactive.
Screening Clc1ccc(SCc2cn3ccccc3n2)cc1 returned aSyn 5UTR act -148.1.
`COc1cc(OC)cc(C(=O)Nc2ccc3nc4n(c(=O)c3c2)CCCC4)c1` gave aSyn 5UTR act -120.
`CCOC(=O)/C=C(/C)N1N=C(c2ccc(OC)cc2)CC1c1cccc([N+](=O)[O-])c1` (configuration not stated) gave aSyn 5UTR act -165.6.
`O=C(CCl)c1ccc2c(c1)CCN2C(=O)C1CC1` gave aSyn 5UTR act -94.3.
`CCC(Oc1ccccc1)C(=O)N1CCC(C(N)=O)CC1` (configuration not stated) gave aSyn 5UTR act -71.
`Cc1ccc(S(=O)(=O)Nc2cccc(-c3ccc(N4CCCCCC4)nn3)c2)cc1` gave aSyn 5UTR act -125.
For COc1ccc(-c2noc(-c3ccoc3C)n2)cc1 the results were aSyn 5UTR act -143.
COCCN=C1Sc2nc3cc(C)c(C)cc3cc2CN1Cc1cccs1 was read as aSyn 5UTR act -78.
Screening Nc1c(C(=O)NCc2ccccc2)sc2nc(N3CCOCC3)c3c(c12)CCCC3 returned aSyn 5UTR act inactive.
For CC1=NN(C(N)=S)C(=O)C1N=Nc1cccc(Cl)c1C (configuration not stated) the results were aSyn 5UTR act -184.3.
Screening Cc1cccc(NC(=O)/C=C/c2ccc(Cl)cc2)n1 returned aSyn 5UTR act -158.
For c1ccc2sc(SCc3ccc(-c4nnco4)cc3)nc2c1 the results were aSyn 5UTR act -156.
Screening Cc1ccc(C(=O)Nc2ccc(Br)c(C(F)(F)F)c2)cc1 returned aSyn 5UTR act -212.
For Clc1ccc(-c2nnc(SCc3ccon3)o2)c(Cl)c1 the results were aSyn 5UTR act -69.
`Cc1ccc(/C=N/NC(=O)c2cc(-c3cccnc3)nc3ccccc23)cc1` gave aSyn 5UTR act inactive.
For CCOc1ccc(NC(=S)NC(=O)c2ccco2)cc1 the results were aSyn 5UTR act -250.
Screening CN(C)/C=C1\N=C(c2ccc3c(c2)OCO3)OC1=O returned aSyn 5UTR act -116.
`O=C(COc1ccc(Cl)cc1Cl)Nc1cccc(-c2ccc(N3CCOCC3)nn2)c1` gave aSyn 5UTR act -72.
CCOC(=O)c1c(CSC(=N)N)n(-c2ccccc2)c2cc(Br)c(OC(C)=O)cc12 was read as aSyn 5UTR act -71.
For CCN1CCN(Cc2ccc(NC(=O)c3cc(NC(=O)c4cncc(-c5cccs5)c4)cc(OC)c3)cc2C(F)(F)F)CC1 the results were aSyn 5UTR act inactive.
`Cc1ccccc1NC(=O)c1cnc2ccccn2c1=O` gave aSyn 5UTR act inactive.
COc1cc(/C=C/c2ccc3c(Br)cc(Br)c(O)c3n2)ccc1O was read as aSyn 5UTR act inactive.
`Cc1ccc(NC(=O)c2snc3ccc(Cl)cc23)cc1C` gave aSyn 5UTR act -216.
For CCCCCC(=O)Nc1ccc2ccccc2c1 the results were aSyn 5UTR act -175.
Screening CCOC(=O)c1c(C)[nH]c(C=Nc2ccc(OC)cc2)c1O returned aSyn 5UTR act -96.
For COc1ccc(NC(=O)CSc2ccccc2)cn1 the results were aSyn 5UTR act -86.
For O=C(NC(=S)Nc1ccc(N2CCCCC2)cc1)c1ccco1 the results were aSyn 5UTR act -182.
For CSc1ccccc1OCc1cc(C(=O)N[C@H]2CCCCNC2=O)no1 the results were aSyn 5UTR act -83.
Screening O=C(Nc1ccc(CN2CCCCC2)cc1)c1sc2ccccc2c1Cl returned aSyn 5UTR act -159.
Screening COc1ccccc1C(=O)NNC(=O)c1cccc(C)c1 returned aSyn 5UTR act -139.
`O=c1[nH]c(/C(Cl)=C/c2cccc(F)c2)nc2cc(C(F)(F)F)ccc12` gave aSyn 5UTR act -162.
Screening CC1CCN(c2ccc(NC(=S)NC(=O)c3ccco3)cc2)CC1 returned aSyn 5UTR act -132.
O=C(Nc1ccc2c(c1)Cc1ccccc1-2)c1ccc(Br)o1 was read as aSyn 5UTR act -94.
`CN(C)C=Nc1ncc2c([nH]c3ccccc32)c1C#N` gave aSyn 5UTR act -113.
Cn1c(CN2CCCCC2)nc2cc(NC(=O)c3cccc(Br)c3)ccc21 was read as aSyn 5UTR act -99.
`CC(=O)Nc1c(O)nc(SCC(=O)Nc2ccc(C(C)=O)cc2)[nH]c1=O` gave aSyn 5UTR act -157.
`CC(C)c1ccc(N(C(=O)c2cc3ccccc3oc2=O)C2C=CS(=O)(=O)C2)cc1` (configuration not stated) gave aSyn 5UTR act -122.5.
`O=C1C(C=NCCCN2CCCC2=O)=C(O)c2ccccc21` gave aSyn 5UTR act -113.
Cc1nn(-c2ccccc2)c(Cl)c1/C=N/NC(=O)c1ccco1 was read as aSyn 5UTR act -106.
For COc1cccc(C(=O)Nc2cccc(OC(C)=O)c2)c1 the results were aSyn 5UTR act -90.
Screening CCOc1ccc(CN(C(=O)c2cc3ccccc3oc2=O)C2CCS(=O)(=O)C2)cc1 (configuration not stated) returned aSyn 5UTR act -78.
`CCOc1ccc(C(=O)Nc2ccc(N3CCN(C)CC3)cc2)cc1Br` gave aSyn 5UTR act -75.
O=c1c2ccccc2oc2cc(C#CC3(O)CCCCC3)ccc12 was read as aSyn 5UTR act inactive.
COc1ccc(/C=C/C(=O)Oc2cccc(/C=N/NC(=O)Cc3ccc(Br)cc3)c2)cc1 was read as aSyn 5UTR act -80.3.
`c1cnc2c(SCc3ccc(-c4nnco4)cc3)cccc2c1` gave aSyn 5UTR act -82.
For Clc1ccc2nc(CSCc3ccccc3)cn2c1 the results were aSyn 5UTR act -166.8.
O=C(NCCc1ccccc1)c1cc(-c2ccco2)on1 was read as aSyn 5UTR act -321.
Screening CCOCC(=O)Nc1c(C(=O)Nc2ccc3c(c2)OCO3)oc2ccccc12 returned aSyn 5UTR act -151.
COc1cccc(NC(=O)c2cnsn2)c1 was read as aSyn 5UTR act -97.
Screening O=C(/C=C/c1ccccc1Cl)Nc1cccnc1 returned aSyn 5UTR act -150.4.
Screening O=C(Cn1nnc2ccccc2c1=O)NC1CCCCC1 returned aSyn 5UTR act -68.
Screening CC1CCCN(C(=O)CSCC(=O)Nc2nc(-c3cccs3)cs2)C1 (configuration not stated) returned aSyn 5UTR act -76.
Screening CCOc1cc(/C=N/NC(=O)Nc2ccccc2)ccc1O returned aSyn 5UTR act -197.
For Cc1c(Cl)ccc2sc(NC(=O)c3ccco3)nc12 the results were aSyn 5UTR act -199.
COC(=O)c1ccc(NC(=O)c2ccc(C)cc2)o1 was read as aSyn 5UTR act -75.
Screening FC(F)(F)c1cnc(-c2cnc(-c3ccncc3)nc2)c(Cl)c1 returned aSyn 5UTR act -109.
Screening Cn1c(CN2CCCCC2)nc2cc(NC(=O)c3cccs3)ccc21 returned aSyn 5UTR act -68.
`Cc1cc(NC(=O)COc2ccc(C)c(C)c2)no1` gave aSyn 5UTR act -61.7.
Screening C/C(N)=C(/C#N)C(=O)COC(=O)c1cc2c(s1)CCC(C)C2 (configuration not stated) returned aSyn 5UTR act -73.
Screening Cc1cccc(OCC(=O)Nc2cccc(O)c2)c1 returned aSyn 5UTR act -162.
`Cc1ccc2c(c1)COc1c3ccc(C(=O)N[C@@H](C)CO)cc3nn1-2` gave aSyn 5UTR act -154.
`CCOC(=O)Cc1ccc2sc(-c3ccccc3)nc2c1` gave aSyn 5UTR act -82.
COc1cc(NC(=O)c2ccccc2F)ccc1NC(=O)c1cc2ccccc2o1 was read as aSyn 5UTR act -67.

Compound activity: PubChem BioAssay, Broad Institute
